Composite z-score and z-score data for 16 compounds are collected here from PubChem BioAssay.

“And” between values parts separate entries of the source, which are not always exact repeats. Identical values can stand only once. The source made the active and inactive calls.

Experiment [1] has as its system Plasmodium falciparum Sir2 (PF13_0152, Sir2A). The experiment can be described thus: Plasmodium falciparum Sir2A binding compounds – biochemical, small-molecule microarray, 635 nm fluorescence, primary screen (AID 1098).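 Note: score merges spot fluorescence intensity with its signal-to-noise ratio.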 The following applies: fluorescence 635 nm, higher = more signal.
Experiment [2] in a line: probe aDKK1 binding to arrayed compounds – biochemical, biotinylated probe, 635/667 nm fluorescence, primary screen (AID 1099).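 Note: score merges 667nm spot fluorescence with signal to noise across triplicate slides; reference of the scale not given here.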 The following applies: small-molecule microarray, higher = more signal.
Experiment [3] in a line: probe aCHRDL2 binding to arrayed compounds – biochemical, biotinylated probe, 635/667 nm fluorescence, primary screen (AID 1100). The following applies: small-molecule microarray, higher = more signal.
Experiment [4] is described as follows: change in splice reporter luminescence, either direction, cell-based, HEK293, spliceosome inhibition project, primary screen (AID 1101).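 Note: HEK293 cells carrying a splicing-competent luciferase reporter gene; test concentration not given here.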 The following applies: HEK293 splicing luciferase reporter, 24 h, higher = more signal, called active from +8 up or from −8 down. In general terms: Reporter assays use an easily measured gene product as a stand-in for the process of interest.

Experiment [5] concerns the target Fibroblast growth factor 10 (Homo sapiens) (UniProt O15520). The experiment can be described thus: compounds binding fibroblast growth factor 10 – biochemical, small-molecule microarray, 635 nm fluorescence, primary screen (AID 1102). The following applies: FGF10 binding, fluorescence 635 nm, higher = more signal.
Experiment [6] concerns glycogen synthase kinase-3 (GSK3A per assay name; protocol says GSK3B). The experiment can be described thus: compounds binding glycogen synthase kinase-3 – biochemical, small-molecule microarray, 635 nm fluorescence, GSK3A, primary screen (AID 1103). Note: the record names both GSK3A and GSK3B. Conditions: fluorescence 635 nm, higher = more signal.
The target in experiment [7] is Epidermal growth factor receptor (Homo sapiens) (UniProt P00533). The experiment can be described thus: compounds binding epidermal growth factor receptor – biochemical, small-molecule microarray, 635 nm fluorescence, primary screen (AID 1104).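 Note: score merges 667 nm emission intensity with spot signal to noise over triplicate slides.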 Conditions: EGFR binding, higher = more signal.
Sequence of Epidermal growth factor receptor (Homo sapiens) (P00533 whole entry, looked up): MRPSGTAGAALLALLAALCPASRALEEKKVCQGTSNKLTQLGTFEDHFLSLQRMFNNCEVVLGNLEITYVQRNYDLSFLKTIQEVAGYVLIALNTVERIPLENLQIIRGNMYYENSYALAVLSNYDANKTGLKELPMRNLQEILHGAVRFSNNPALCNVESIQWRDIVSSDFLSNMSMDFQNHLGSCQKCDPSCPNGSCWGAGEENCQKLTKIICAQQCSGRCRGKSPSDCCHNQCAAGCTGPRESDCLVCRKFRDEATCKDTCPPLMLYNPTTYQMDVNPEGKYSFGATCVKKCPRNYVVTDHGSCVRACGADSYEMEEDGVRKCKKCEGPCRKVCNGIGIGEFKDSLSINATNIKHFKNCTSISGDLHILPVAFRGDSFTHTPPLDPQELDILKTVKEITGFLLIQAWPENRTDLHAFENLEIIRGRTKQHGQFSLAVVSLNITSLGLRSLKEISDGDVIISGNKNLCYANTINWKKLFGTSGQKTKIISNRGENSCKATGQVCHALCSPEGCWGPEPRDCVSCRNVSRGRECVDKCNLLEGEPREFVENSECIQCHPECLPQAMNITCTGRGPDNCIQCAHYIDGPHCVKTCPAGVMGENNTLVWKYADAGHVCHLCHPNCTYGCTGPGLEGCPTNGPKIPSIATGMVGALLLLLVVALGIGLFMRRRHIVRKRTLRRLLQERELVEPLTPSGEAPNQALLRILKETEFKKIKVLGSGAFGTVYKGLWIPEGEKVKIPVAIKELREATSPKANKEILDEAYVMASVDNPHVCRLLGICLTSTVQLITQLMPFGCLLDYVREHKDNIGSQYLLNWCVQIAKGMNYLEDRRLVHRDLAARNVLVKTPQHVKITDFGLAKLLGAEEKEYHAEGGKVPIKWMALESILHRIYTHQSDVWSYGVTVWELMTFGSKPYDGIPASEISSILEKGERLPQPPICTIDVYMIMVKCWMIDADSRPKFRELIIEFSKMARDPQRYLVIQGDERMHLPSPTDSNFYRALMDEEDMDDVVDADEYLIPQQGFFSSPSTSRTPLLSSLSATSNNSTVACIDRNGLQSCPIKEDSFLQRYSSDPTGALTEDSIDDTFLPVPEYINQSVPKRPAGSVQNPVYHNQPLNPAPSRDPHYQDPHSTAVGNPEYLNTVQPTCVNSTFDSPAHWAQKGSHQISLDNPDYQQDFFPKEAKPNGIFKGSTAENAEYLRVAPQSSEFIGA
The target of experiment [8] is Follistatin-related protein 3 (Homo sapiens) (UniProt O95633). The experiment can be described thus: compounds binding follistatin-related protein 3 – biochemical, small-molecule microarray, 635 nm fluorescence, primary screen (AID 1105).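 Note: score merges emission near 667 nm and signal to noise per printed spot across three slides.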 Conditions: FSTL3 binding, higher = more signal.
Sequence of Follistatin-related protein 3 (Homo sapiens) (O95633 whole entry, looked up): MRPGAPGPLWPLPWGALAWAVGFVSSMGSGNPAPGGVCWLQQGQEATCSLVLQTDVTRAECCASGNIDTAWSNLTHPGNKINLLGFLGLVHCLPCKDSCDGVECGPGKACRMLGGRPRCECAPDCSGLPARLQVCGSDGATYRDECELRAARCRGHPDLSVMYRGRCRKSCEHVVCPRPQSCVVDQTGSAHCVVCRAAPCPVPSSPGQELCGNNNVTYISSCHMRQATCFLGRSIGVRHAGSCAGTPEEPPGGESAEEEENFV
The target of experiment [9] is Dickkopf-related protein 1 (Homo sapiens) (UniProt O94907). As to the kind of experiment: small molecules binding DKK1 protein – biochemical, small-molecule microarray, 635 nm fluorescence scan, primary screen (AID 1106).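 Note: score merges emission near 667 nm with signal to noise over three replicate slides.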 Conditions: higher = more signal.
Sequence of Dickkopf-related protein 1 (Homo sapiens) (O94907 whole entry, looked up): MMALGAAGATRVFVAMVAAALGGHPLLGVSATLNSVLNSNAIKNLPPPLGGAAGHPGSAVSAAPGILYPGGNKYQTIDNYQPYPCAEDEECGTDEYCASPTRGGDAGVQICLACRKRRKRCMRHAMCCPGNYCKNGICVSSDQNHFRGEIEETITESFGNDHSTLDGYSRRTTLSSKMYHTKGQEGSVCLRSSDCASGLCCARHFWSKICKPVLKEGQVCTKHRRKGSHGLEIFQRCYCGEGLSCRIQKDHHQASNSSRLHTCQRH
In experiment [10] the test system is Inhibin beta A chain (activin A). The experiment can be described thus: small molecules binding activin A – biochemical, small-molecule microarray, 635 nm fluorescence scan, primary screen (AID 1107).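 Note: mouse activin A protein probed at 4.33 µg/mL on printed slides; score merges bound-protein fluorescence near 667 nm with spot signal-to-noise.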 Conditions: INHBA, higher = more signal.

Sequence of Fibroblast growth factor 10 (Homo sapiens) (O15520 whole entry, looked up): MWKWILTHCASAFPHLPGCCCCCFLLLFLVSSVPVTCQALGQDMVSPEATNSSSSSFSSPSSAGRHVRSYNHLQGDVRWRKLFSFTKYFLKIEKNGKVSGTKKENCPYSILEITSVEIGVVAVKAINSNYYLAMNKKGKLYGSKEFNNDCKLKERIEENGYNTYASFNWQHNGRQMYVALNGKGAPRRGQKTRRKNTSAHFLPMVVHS

Turning to `C=CCN(Cc1ccccc1)C(=O)C(c1cccs1)N(C(=O)/C=C\C(=O)O)c1ccc(CCO)cc1` (stereo not given), the composite z-score is -0.14 and -0.0434 in experiment [1]; -0.141 and -0.17 in experiment [2]; 0.98 and 0.85 in experiment [3]; -1.22 and -2.14 in experiment [5]; -1.23 and -1.61 in [6]; -1.96 and -1.68 in [7]. For the same compound, the composite z-score is -1.91 and -1.88 in experiment [8]; -2.15 and -2.42 in experiment [9]; -1.76 and -3.2 in experiment [10]. The z-score in experiment [4] is 0.203 (inactive) and 0.258 (inactive).

Regarding `C[N+](C)(C)CCCCNC(=O)[C@H]1C[C@H]2C(=O)N[C@@H](CCCC[N+](C)(C)C)C(=O)N2[C@H]1c1cccc(OCCO)c1`, the composite z-score in experiment [1] is 1.82 and 1.11; in experiment [2], -0.171 and 0.256; in experiment [3] it was -0.537 and -0.421; in experiment [5] it was 1.51 and 1.39; in experiment [6] it was 0.0299 and 1.1; in experiment [7] it was 0.622 and 1.27. The composite z-score in [8] is 1.45 and 1.51; in [9], 1.44 and 1.81; in experiment [10], 0.282 and 0.696. For the same compound, the z-score in [4] is 0.00747 (inactive) and -0.387 (inactive).

Regarding `C=CCN(CCCCC)C(=O)C(c1cccs1)N(C(=O)/C=C\C(=O)O)c1ccc(CCO)cc1` (stereo not given), the composite z-score in [1] was 0.274 and 0.158; in [2] it was -0.273 and -0.247; in experiment [3], 0.748 and 0.789; in experiment [5], -1.8 and -1.08; in experiment [6] it was -1.01 and -0.785; in [7] it was -1.79 and -1.62. The composite z-score was -1.87 and -1.55 in experiment [8]; -2.83 and -1.55 in [9]; -2.66 and -1.26 in [10]. Further, the z-score in [4] was 0.748 (inactive) and 0.709 (inactive).

As for `CC(C)=NO[C@@H](C)c1cc(-c2c(C)cc(C)cc2C)no1`, the composite z-score in experiment [1] was 0.624; in experiment [2], -0.0037; in experiment [3], 0.0373; in experiment [5], 0.0369; in experiment [6] it was -0.166; in experiment [7], -0.0855. For the same compound, the figures for the composite z-score in [8], in [9] and in experiment [10] were -0.234, -0.289 and 0.952, respectively. Moreover, in [4], the z-score is -1.47 (inactive).

Regarding `C=CCN(C(=O)C(c1cccs1)N(C(=O)/C=C\C(=O)O)c1c(Cl)cccc1CO)c1ccc(OC)cc1` (stereo not given), the composite z-score in experiment [1] is 1.67 and 0.504; in experiment [2], 0.218 and 1.01; in [3], 1.24 and 1.27; in experiment [5], -1.5 and -1.19; in [6], -0.625 and -0.907; in [7] it was -2.29 and -1.02. In addition, the composite z-score is -2.23 and -1.78 in experiment [8]; -4.06 and -2.06 in experiment [9]; -0.828 and -0.09 in [10]. The z-score in experiment [4] is -1.13 (inactive) and -0.482 (inactive).

Regarding `C=CCN(CCCC)C(=O)C1N(C(C)(C)CO)C(=O)C2C(C(=O)O)C3C=CC21O3` (stereo not given), the composite z-score in experiment [1] is 0.645 and 0.0697; in experiment [2] it was -0.188 and -0.123; in experiment [3], 0.717 and 0.644; in experiment [5], -1.84 and -0.834; in [6], -2.07 and -1.67; in experiment [7] it was -1.97 and -1.42. Moreover, the composite z-score in experiment [8] was -2 and -2.8; in [9], -2.4 and -1.9; in [10] it was -3.85 and -3. Also, the z-score in experiment [4] is 0.395 (inactive) and 0.383 (inactive).

For the compound `C=CCN(C(=O)C(c1cccs1)N(CCOCCO)C(=O)/C=C\C(=O)O)c1ccc(OC)cc1` (stereo not given), the composite z-score in experiment [1] is -1.53 and -0.0146; in experiment [2] it was -0.626 and -0.357; in experiment [3], -0.183 and 0.97; in [5], -0.934 and -0.942; in experiment [6], -0.903 and -0.645; in experiment [7], -0.254 and -1.5. Moreover, the composite z-score was -0.603 and -1.07 in experiment [8]; -0.151 and -2.76 in [9]; -0.539 and -0.186 in experiment [10]. Besides, the z-score in experiment [4] is -1.88 (inactive) and -1.58 (inactive).

As for `C=CCN(CCCCC)C(=O)C1N(C(C)(C)CO)C(=O)C2C(C(=O)O)C3C=CC21O3` (stereo not given), the composite z-score in [1] is -0.0662 and -1.13; in experiment [2] it was -0.706 and -0.0156; in experiment [3], 0.767 and 0.884; in experiment [5], -1.96 and -0.741; in experiment [6] it was -1.35 and -0.534; in experiment [7], -1.79 and -1.92. The composite z-score in experiment [8] is -1.65 and -2.06; in experiment [9] it was -1.61 and -2.14; in experiment [10] it was -3.53 and -1.16. Besides, the z-score in experiment [4] was 0.507 (inactive) and 0.484 (inactive).

Turning to `COC(=O)C1=C(C)N(Cc2ccccc2)[C@]23O[C@](C(=O)OC)(C(=O)N2[C@@H]1c1ccccc1)[C@@H](c1ccccc1)[C@@H]3C(=O)c1ccccc1`, the composite z-score in experiment [1] was -0.104 and 0.177; in experiment [2], 0.107 and 0.263; in experiment [3], -0.0791 and -0.347; in [5], 0.0494 and 0.417; in experiment [6] it was 0.338 and -0.145; in experiment [7] it was 0.0596 and 0.511. The composite z-score in [8] is 0.208 and 0.524; in experiment [9], 0.217 and 0.967; in [10], -0.431 and 1.21. The z-score in experiment [4] is -1.55 (inactive) and -0.5 (inactive).

For `C=CCN(C(=O)C1N(CCOCCO)C(=O)C2C(C(=O)O)C3C=CC21O3)c1ccc(OC)cc1` (stereo not given), the composite z-score in experiment [1] was -0.703 and 0.492; in experiment [2], 0.0448 and 0.214; in experiment [3], 0.787 and 1.07; in experiment [5] it was -1.53 and -1.43; in experiment [6], -0.805 and -0.855; in [7], -1.33 and -3.15. In addition, the composite z-score in experiment [8] is -2.58 and -2.06; in experiment [9] it was -1.83 and -2.76; in [10], -3.52 and -4.08. Moreover, the z-score in experiment [4] was 0.503 (inactive) and 0.116 (inactive).

Regarding `COC(=O)C1=C(C)N(Cc2ccccc2)C2=C(C(C)=O)[C@H](c3ccccc3)[C@@](O)(C(=O)OC)C(=O)N2[C@@H]1c1ccccc1`, the composite z-score in experiment [1] was 0.765 and -0.399; in experiment [2] it was 0.156 and -0.547; in experiment [3], -0.535 and -0.652; in experiment [5], 0.686 and 0.158; in experiment [6] it was 0.845 and -0.533; in [7], 0.365 and 0.197. The composite z-score in experiment [8] is 0.796 and 0.145; in experiment [9] it was 0.591 and -0.0346; in experiment [10], 0.174 and 1.21. Besides, the z-score in [4] is -0.694 (inactive) and -2.98 (inactive).

Take `C=C[C@H](OC)[C@@H](O)c1ccc(O)c(F)c1`: the composite z-score is 1.2 and -1.38 in experiment [1]; -0.48 and -0.349 in experiment [2]; 0.7 and 0.65 in experiment [3]; -1.35 and -1.61 in experiment [5]; -2.09 and -1.69 in experiment [6]; -2.36 and -1.75 in experiment [7]. In addition, the composite z-score is -1.89 and -1.94 in experiment [8]; -2 and -1.4 in experiment [9]; -1.87 and -1.2 in experiment [10]. Besides, in [4], the z-score is -0.257 (inactive) and 0.0293 (inactive).

As to `COc1ccc(-c2ccc3c(n2)CCCN3CC(O)CN2CCCc3nc(-c4ccc(Br)cc4)ccc32)cc1` (stereo not given), the composite z-score is 1.01 and 0.727 in experiment [1]; 0.507 and 0.293 in experiment [2]; 0.0498 and 0.803 in experiment [3]; 0.829 and 0.6 in [5]; 0.682 and 0.382 in [6]; 0.476 and 0.459 in experiment [7]. Besides, the composite z-score in experiment [8] was 0.868 and 0.601; in experiment [9], 0.372 and 0.291; in experiment [10] it was 1.33 and -1.05. In experiment [4], the z-score is 0.0317 (inactive) and -0.356 (inactive).

Turning to `CC(C)C(=O)N[C@@H]1CCCN1C(=O)C=Cc1ccccc1`, the composite z-score in experiment [1] is 0.98; in experiment [2], -0.311; in experiment [3], -0.469; in experiment [5], 0.419; in experiment [6], 0.883; in experiment [7] it was 0.432. The composite z-score in experiment [8] is 0.709; in experiment [9], 0.47; in experiment [10], -0.172. For the same compound, the z-score in [4] is 0.655 (inactive).

With `O=C1[C@H]2[C@H]3[C@H](O)[C@H](O)CC(=NOCc4ccccc4)[C@H]3CC[C@H]2C(=O)N1Cc1ccccc1`, the composite z-score is 0.424 in experiment [1]; -0.276 in experiment [2]; -0.476 in experiment [3]; 0.185 in experiment [5]; -0.601 in experiment [6]; 0.486 in experiment [7]. The composite z-score was 0.606 in experiment [8], 0.737 in experiment [9] and -0.201 in [10]. Also, in experiment [4], the z-score was -2.42 (inactive).

As for `CCOC(=O)[C@H](Cc1ccccc1)NC(=O)CCC1CC(OC(=O)NCc2cccc3ccccc23)CC2(CCCC(COC(=O)NCCCN3CCCC3=O)O2)O1` (stereo not given in full), the composite z-score in experiment [1] is 0.513; in experiment [2] it was -0.104; in experiment [3], -0.517; in experiment [5], 0.447; in [6], 0.901; in experiment [7], 0.405. Moreover, the composite z-score in [8] is 0.804; in experiment [9], 0.866; in experiment [10] it was -0.0698. Moreover, the z-score in experiment [4] is -1.09 (inactive).
